# From PubChem BioAssay
# Activity calls are given as the source filed them. Unless noted, how the calls were made is not given here.
# What was measured:
# [1] = compounds binding Alexa647 anti-His antibody – biochemical, small-molecule microarray, 635 nm fluorescence, artefact control for SMM control protein annotation, primary screen (AID 1128); settings: higher = more signal;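 further: score merges feature fluorescence with signal-to-noise for each printed compound spot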
# [2] = test system: Human papillomavirus type 1a E7 protein (residues 1-88); assay: HPV1a E7 small-molecule binders, primary screen, biochemical, small-molecule microarray, residues 1-88, 635 nm (AID 1129); settings: small-molecule microarray binding, fluorescence 635 nm; higher = more signal
# [3] = biological target: Focal adhesion kinase 1 (Homo sapiens) (UniProt Q05397); assay: PTK2 protein binding on printed compound slides – biochemical, small-molecule microarray, 635/667 nm fluorescence, BSA, DTT, primary screen (AID 1130); settings: 635 nm fluorescence, higher = more signal;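 further: composite of spot emission at 667 nm and signal to noise over triplicate slides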
# [4] = test system: Fibrinogen (Alexa647-labelled); assay: Alexa647-fibrinogen binding to printed small molecules – biochemical, small-molecule microarray, 635/667 nm fluorescence, artefact control for SMM control-protein annotation, profiling panel (AID 1131); settings: fibrinogen-A647 binding fluorescence, higher = more signal;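 further: z-score merges 667 nm fluorescence with per-spot signal-to-noise over triplicate slides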
# [5] = biological target: Follistatin (Homo sapiens) (UniProt P19883); assay: FST protein binding to printed compounds – biochemical, small-molecule microarray, 635/667 nm fluorescence, primary screen (AID 1132); settings: 635 nm fluorescence, higher = more signal
# [6] = biological target: Fibroblast growth factor 2 (Homo sapiens) (UniProt P09038); assay: basic fibroblast growth factor binding to printed compounds – biochemical, small-molecule microarray, 635/667 nm fluorescence, primary screen (AID 1133); settings: FGF2, fluorescence 635/667, higher = more signal
# [7] = JC-1 mitochondrial potential readout, lung cancer cells – cell-based, A549, JC-1 fluorescence, basal, 24 h, 100 nL, profiling panel (AID 1138); settings: higher = more signal;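 further: A549 lung adenocarcinoma cells under basal conditions with no added stimulus; test concentration not given here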
# Lefty1 = Lefty1 protein binding to printed compounds – biochemical, small-molecule microarray, 635/667 nm fluorescence, primary screen (AID 1139); settings: fluorescence 635/667, higher = more signal
# [8] = test system: wheat germ agglutinin (Triticum aestivum), Alexa647-labelled; assay: Alexa647-WGA lectin binding to printed small molecules – biochemical, small-molecule microarray, 635/667 nm fluorescence, artefact control for SMM control-protein annotation, profiling panel (AID 1140); settings: WGA-A647 binding, 635 nm fluorescence, higher = more signal;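 further: score merges 667 nm feature emission with signal to noise over triplicate slides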
# [9] = biological target: Luciferin 4-monooxygenase (Photinus pyralis) (UniProt P08659); assay: inhibition of purified Photinus pyralis luciferase – biochemical, luminescence, purified enzyme, 2006 set, primary screen (AID 1141); settings: purified firefly luciferase, SteadyGlo luminescence, 30 min; higher = more signal, called active from +8 up or from −8 down;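 further: cell-free assay with purified firefly luciferase at 100 ng per well in PBS; test concentration not given here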
# [10] = test system: Wnt5a (protein binding on small-molecule microarray); assay: small molecules binding Wnt5a protein – biophysical, small-molecule microarray, 635/667 nm fluorescence, primary screen (AID 1142); settings: 635 nm fluorescence, higher = more signal;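 further: fluorescence read at 667 nm with signal to noise per printed feature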
# [11] = ATP-based viability of Huh7 replicon cells – cell-based, CellTiter-Glo luminescence, basal, 48 h, cytotoxicity control for HCV replication inhibitor project, primary screen (AID 1143); settings: higher = more signal, called active from +8 up or from −8 down;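 further: Huh7 hepatoma cells carrying a hepatitis C replication reporter with no stimulus; test concentration not given here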
# [12] = Pseudomonas biofilm growth suppression – PAO1 strain, BacTiter-Glo luminescence, LB-PBS, primary screen (AID 1144); settings: P. aeruginosa PAO1 biofilm, 12 h, higher = more signal
# [13] = basal CRE-LacZ reporter activity in PC12 – cell-based, unstimulated, primary screen (AID 1145); settings: no forskolin, luminescence, 4.5 h, higher = more signal, called active from +8 up or from −8 down
# [14] = forskolin-driven CRE-LacZ activity in PC12 – cell-based, CRE-LacZ reporter, forskolin-stimulated, primary screen (AID 1146); settings: luminescence, 4.5 h, higher = more signal, called active from +8 up or from −8 down;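 further: PC12 cells with 6xCRE LacZ reporter stimulated by forskolin 10 µM; beta-galactosidase reporter signal reflecting CREB driven transcription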
# [15] = biological target: Streptavidin (Streptomyces avidinii) (UniProt P22629); assay: compounds binding control protein streptavidin – biophysical, small-molecule microarray, 635/667 nm fluorescence, artefact control for SMM compound annotation, primary screen (AID 1147); settings: higher = more signal;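 further: signal reflects streptavidin binding to arrayed compounds as a control protein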
# [16] = probe aInhba binding on compound microarray – biochemical, small-molecule microarray, 635/667 nm fluorescence, primary screen (AID 1148); settings: higher = more signal;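 further: score merges 667nm spot fluorescence with signal-to-noise for antibody binding to printed compounds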
# Torsin-1A (Homo sapiens) [17] = biological target: Torsin-1A (Homo sapiens) (UniProt O14656); assay: TOR1A wild-type binding on microarray – cell lysate, small-molecule microarray, lysate, 635/667 nm, primary screen (AID 1149); settings: COS7 hTOR1A-WT lysate, 635 nm fluorescence, higher = more signal
# Torsin-1A (Homo sapiens) [18] = biological target: Torsin-1A (Homo sapiens) (UniProt O14656); assay: torsin A mutant lysate binding on microarrays – cell lysate, small-molecule microarray, COS7 lysate, 635/667 nm fluorescence, primary screen (AID 1150); settings: COS7 hTOR1A mutant lysate, 635 nm fluorescence, higher = more signal;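 further: score pools 667 nm emission and signal to noise measuring lysate protein binding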
# [19] = test system: Sonic hedgehog protein (Shh); assay: Sonic hedgehog microarray binding compounds – biochemical, small-molecule microarray, 635/667 nm fluorescence, primary screen (AID 1151); settings: 635 nm fluorescence, higher = more signal;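 further: Shh protein binding to compounds spotted on small-molecule microarray slides; score combines spot fluorescence intensity with signal-to-noise across triplicate slides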
# Chain of Focal adhesion kinase 1 (Homo sapiens) (Q05397 whole entry, looked up): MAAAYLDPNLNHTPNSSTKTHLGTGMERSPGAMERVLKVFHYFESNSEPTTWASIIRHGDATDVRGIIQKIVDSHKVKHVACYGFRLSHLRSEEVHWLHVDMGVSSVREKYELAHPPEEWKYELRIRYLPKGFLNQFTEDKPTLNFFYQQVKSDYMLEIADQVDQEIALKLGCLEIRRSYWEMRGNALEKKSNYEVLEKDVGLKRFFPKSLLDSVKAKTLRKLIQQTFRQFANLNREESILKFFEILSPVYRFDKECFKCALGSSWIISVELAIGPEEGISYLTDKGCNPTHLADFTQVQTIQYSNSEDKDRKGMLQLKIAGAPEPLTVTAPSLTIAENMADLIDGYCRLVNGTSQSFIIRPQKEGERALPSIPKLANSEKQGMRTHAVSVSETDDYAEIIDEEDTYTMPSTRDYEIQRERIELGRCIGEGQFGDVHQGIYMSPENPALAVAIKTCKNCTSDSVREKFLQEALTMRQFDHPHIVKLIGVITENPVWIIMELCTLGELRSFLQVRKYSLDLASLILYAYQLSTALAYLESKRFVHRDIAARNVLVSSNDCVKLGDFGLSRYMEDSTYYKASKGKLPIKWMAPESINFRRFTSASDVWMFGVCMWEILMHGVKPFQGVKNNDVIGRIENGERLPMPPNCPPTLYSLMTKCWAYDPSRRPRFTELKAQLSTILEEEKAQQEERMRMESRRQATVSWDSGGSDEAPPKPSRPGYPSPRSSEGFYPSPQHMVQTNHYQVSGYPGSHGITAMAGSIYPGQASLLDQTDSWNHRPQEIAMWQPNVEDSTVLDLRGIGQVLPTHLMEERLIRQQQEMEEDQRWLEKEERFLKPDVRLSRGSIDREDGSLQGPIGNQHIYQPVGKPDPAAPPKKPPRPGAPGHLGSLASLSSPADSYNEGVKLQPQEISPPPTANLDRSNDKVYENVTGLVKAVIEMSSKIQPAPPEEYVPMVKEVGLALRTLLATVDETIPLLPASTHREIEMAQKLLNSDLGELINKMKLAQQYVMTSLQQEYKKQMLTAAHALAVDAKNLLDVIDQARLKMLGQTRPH
# Chain of Follistatin (Homo sapiens) (P19883 whole entry, looked up): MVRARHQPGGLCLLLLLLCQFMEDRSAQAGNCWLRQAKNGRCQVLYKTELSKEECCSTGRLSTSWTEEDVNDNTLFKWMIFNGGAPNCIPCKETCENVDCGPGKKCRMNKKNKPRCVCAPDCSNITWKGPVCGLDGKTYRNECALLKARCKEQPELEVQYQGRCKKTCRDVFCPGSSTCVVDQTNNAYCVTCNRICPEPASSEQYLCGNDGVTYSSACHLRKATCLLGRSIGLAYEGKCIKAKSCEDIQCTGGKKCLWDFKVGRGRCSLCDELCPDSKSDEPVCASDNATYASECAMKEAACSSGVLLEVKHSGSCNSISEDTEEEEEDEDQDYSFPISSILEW
# Chain of Luciferin 4-monooxygenase (Photinus pyralis) (P08659 whole entry, looked up): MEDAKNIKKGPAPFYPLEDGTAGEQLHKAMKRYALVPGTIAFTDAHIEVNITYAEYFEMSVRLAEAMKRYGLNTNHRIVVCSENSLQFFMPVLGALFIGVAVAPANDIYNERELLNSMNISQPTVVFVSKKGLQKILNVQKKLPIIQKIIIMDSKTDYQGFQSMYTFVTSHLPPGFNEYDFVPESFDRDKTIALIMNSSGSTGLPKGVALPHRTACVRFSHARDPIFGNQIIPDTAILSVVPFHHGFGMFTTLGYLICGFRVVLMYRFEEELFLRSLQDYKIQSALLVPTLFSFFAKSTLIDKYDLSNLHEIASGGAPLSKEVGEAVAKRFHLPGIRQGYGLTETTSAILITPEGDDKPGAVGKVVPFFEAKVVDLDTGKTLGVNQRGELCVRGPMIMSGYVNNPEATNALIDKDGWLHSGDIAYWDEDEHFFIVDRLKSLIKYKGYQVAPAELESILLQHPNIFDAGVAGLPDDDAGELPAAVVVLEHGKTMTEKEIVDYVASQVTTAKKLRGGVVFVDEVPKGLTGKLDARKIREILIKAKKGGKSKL
# Chain of Fibroblast growth factor 2 (Homo sapiens) (P09038 whole entry, looked up): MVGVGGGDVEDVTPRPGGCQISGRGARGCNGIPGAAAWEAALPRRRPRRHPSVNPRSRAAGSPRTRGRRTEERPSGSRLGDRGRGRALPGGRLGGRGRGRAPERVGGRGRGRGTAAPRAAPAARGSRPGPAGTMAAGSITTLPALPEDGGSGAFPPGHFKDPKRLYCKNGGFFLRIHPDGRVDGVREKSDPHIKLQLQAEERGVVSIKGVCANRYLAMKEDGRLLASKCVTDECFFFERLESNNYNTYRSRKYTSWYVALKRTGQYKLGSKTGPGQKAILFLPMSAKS
# Chain of Torsin-1A (Homo sapiens) (O14656 whole entry, looked up): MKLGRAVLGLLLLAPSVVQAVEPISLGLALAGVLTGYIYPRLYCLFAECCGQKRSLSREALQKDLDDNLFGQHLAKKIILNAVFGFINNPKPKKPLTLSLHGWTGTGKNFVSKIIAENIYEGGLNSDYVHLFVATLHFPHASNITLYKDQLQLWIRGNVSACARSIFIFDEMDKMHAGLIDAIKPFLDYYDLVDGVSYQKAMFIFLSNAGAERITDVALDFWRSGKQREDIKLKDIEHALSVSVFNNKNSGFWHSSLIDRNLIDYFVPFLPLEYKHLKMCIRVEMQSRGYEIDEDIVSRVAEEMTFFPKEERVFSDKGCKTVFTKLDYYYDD
# Chain of Streptavidin (Streptomyces avidinii) (P22629 whole entry, looked up): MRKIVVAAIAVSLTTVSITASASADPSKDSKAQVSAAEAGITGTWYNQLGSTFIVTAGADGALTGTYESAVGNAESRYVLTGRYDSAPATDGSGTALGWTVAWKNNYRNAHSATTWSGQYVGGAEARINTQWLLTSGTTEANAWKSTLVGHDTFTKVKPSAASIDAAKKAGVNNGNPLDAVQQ
Structure (SMILES),composite z-score [1],composite z-score [2],composite z-score [3],composite z-score [4],composite z-score [5],composite z-score [6],z-score [7],composite z-score (Lefty1),composite z-score [8],z-score [9],composite z-score [10],z-score [11],z-score [12],z-score [13],z-score [14],composite z-score [15],composite z-score [16],composite z-score (Torsin-1A (Homo sapiens) [17]),composite z-score (Torsin-1A (Homo sapiens) [18]),composite z-score [19]
Cc1cc2c(nc1C)CCCN2CC(O)CN1CCN(C)CC1 (stereo not given),1.51,0.1,0.648,-0.702,0.936,0.688,0.63,0.409,1.02,0.246 (inactive),-0.168,-1.28 (inactive),0.816 (inactive),-0.613 (inactive),-0.91 (inactive),0.549,0.198,0.679,0.528,0.672
CC(=O)C[C@H](O)[C@@H](NC(=O)OC(C)(C)C)C(C)C,-0.0599,-1.54,-0.352,-0.454,-0.118,-0.312,-0.824,0.304,-0.644,0.364 (inactive),-0.388,-2.64 (inactive),-1.13 (inactive),0.288 (inactive),1.01 (inactive),-0.3,-0.0963,-1.05,-0.657,0.347
C=CCOC(=O)[C@H]1[C@@H]2C(=O)O[C@@H](c3ccccc3)[C@@H](c3ccccc3)N2[C@@H](c2ccc(OCCOC(=O)[C@H]3C[C@H]4C(=O)N5CCC[C@H]5C(=O)N4[C@H]3c3cccc(OCCO)c3)cc2)[C@]12C(=O)Nc1ccc(I)cc12,3.59,1.25,-0.259,0.97,1.46,1.68,0.445,1.37,1.5,0.108 (inactive),1.83,0.156 (inactive),-0.315 (inactive),-0.134 (inactive),0.437 (inactive),2.76,1.17,1.95,2.23,2.08
COC(=O)[C@H](C)NC(=O)CCC1CC(OC(=O)NCc2cccc3ccccc23)CC2(CCCC(COC(=O)NCC3CCCCC3)O2)O1 (stereo not given in full),0.876,1.22,0.234,0.986,0.591,1.4,-0.25,1.09,0.487,0.925 (inactive),0.835,-0.426 (inactive),-0.803 (inactive),0.91 (inactive),1.76 (inactive),0.688,0.0543,1.02,1.05,1.43
COC(=O)[C@H]1COC(c2ccc(OCCCO)cc2)=N1,-0.748,-0.877,-0.57,-4.27,0.267,1.14,-0.765,-0.878,0.177,-21.6 (active),-0.0323,-0.597 (inactive),-0.767 (inactive),0.0686 (inactive),0.697 (inactive),-0.998,-0.204,0.337,1.4,-0.196
CC(C)[C@@H](OCc1ccccc1)[C@H](C)C=NOC[C@@H](C)[C@H](OCc1ccccc1)C(C)C,0.0377,0.289,0.121,-0.0745,0.426,0.139,-0.753,0.595,-0.0388,-0.11 (inactive),0.187,0.459 (inactive),0.627 (inactive),0.471 (inactive),-0.144 (inactive),0.118,-0.128,0.256,0.204,0.256
COC(=O)[C@H](C)NC(=O)CCC1CC(OC(=O)NCc2ccc3c(c2)OCO3)CC2(CCCC(COC(=O)NCCOc3ccccc3)O2)O1 (stereo not given in full),0.486,1.15,0.0281,0.59,0.463,1.09,1.09,0.735,0.262,-0.314 (inactive),0.12,-1.55 (inactive),-1.53 (inactive),-0.349 (inactive),-0.422 (inactive),0.607,-0.128,0.248,0.492,1.67
O=C1O[C@@H](c2ccccc2)[C@@H](c2ccccc2)N2[C@@H](c3ccc(OCCO)cc3)[C@]3(C(=O)Nc4ccc(C#CCCO)cc43)[C@@H](C(=O)N3CCCCCCC3)[C@H]12,1.86,1.17,0.782,0.965,1.39,0.585,-0.287,1.56,1.35,-1.62 (inactive),0.825,-1.11 (inactive),-0.928 (inactive),-0.168 (inactive),0.0629 (inactive),2.31,1.75,0.782,1.31,1.59
CCOC(=O)[C@H](Cc1ccccc1)NC(=O)CCC1CC(OC(=O)NCc2ccc3c(c2)OCO3)CC2(CCCC(COC(=O)NCC3CCCCC3)O2)O1 (stereo not given in full),0.273,1.18,0.188,0.91,0.904,0.48,0.491,0.876,0.206,0.986 (inactive),0.0472,-0.734 (inactive),-0.0126 (inactive),-0.613 (inactive),-0.177 (inactive),0.592,-0.0289,-0.407,0.538,1.36
CC(CCN1CCCCc2nc(C)c(C)cc21)=NOC(C)CN1CCCCc2nc(C)c(C)cc21 (stereo not given),2.37,1.2,0.332,0.911,1.29,1.3,0.828,1.6,1.11,-0.483 (inactive),0.183,-2.16 (inactive),0.483 (inactive),0.187 (inactive),0.907 (inactive),1.1,0.0528,2.88,2.32,1.69
